Results reported in ChEMBL document CHEMBL5058541.

Tests used:
[1] = molecular target: Bromodomain-containing protein 4 (Homo sapiens) (UniProt O60885); settings: Compound concentration 20.0 uM, Protein concentration 2.0 uM, Result type QC Liability
[2] = molecular target: T1, Transcription intermediary factor 1-alpha (Homo sapiens) (UniProt O15164); settings: Compound concentration 20.0 uM, Protein concentration 2.0 uM, Result type QC Liability
T1 sequence (whole entry): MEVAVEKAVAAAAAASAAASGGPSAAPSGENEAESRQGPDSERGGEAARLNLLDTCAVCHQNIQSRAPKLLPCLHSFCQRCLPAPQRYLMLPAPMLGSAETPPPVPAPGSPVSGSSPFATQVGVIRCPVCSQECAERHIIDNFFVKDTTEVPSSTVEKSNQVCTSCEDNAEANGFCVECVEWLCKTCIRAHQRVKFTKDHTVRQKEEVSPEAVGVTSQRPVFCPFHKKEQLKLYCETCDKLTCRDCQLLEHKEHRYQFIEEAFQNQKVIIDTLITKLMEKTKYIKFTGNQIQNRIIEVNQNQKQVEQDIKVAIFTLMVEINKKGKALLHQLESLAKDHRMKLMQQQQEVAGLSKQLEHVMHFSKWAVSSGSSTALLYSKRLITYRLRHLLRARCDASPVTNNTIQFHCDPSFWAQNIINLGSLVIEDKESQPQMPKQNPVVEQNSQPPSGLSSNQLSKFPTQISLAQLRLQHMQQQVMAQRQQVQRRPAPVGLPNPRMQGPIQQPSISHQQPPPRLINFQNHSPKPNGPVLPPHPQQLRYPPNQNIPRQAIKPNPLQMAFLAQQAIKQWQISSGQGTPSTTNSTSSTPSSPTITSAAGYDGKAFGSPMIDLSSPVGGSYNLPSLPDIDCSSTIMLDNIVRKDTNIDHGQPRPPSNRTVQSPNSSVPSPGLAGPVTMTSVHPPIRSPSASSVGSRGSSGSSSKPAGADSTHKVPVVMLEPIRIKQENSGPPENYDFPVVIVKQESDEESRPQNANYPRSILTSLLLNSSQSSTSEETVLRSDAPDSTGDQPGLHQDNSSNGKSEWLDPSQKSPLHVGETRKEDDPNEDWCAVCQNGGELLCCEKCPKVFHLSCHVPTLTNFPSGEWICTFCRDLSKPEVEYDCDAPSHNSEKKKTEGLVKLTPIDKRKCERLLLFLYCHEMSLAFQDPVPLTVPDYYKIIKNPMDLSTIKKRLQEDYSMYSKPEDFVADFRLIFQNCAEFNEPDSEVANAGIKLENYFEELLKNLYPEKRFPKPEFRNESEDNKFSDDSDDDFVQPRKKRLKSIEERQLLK

Row | Structure (SMILES) | ΔTm [1] [c] | ΔTm [2] [c]
1 | CN(C)C(=O)c1ccc(-c2cc(C(=O)N[C@@H]3CCc4ccccc43)no2)cc1O | -0.51 | -0.594
2 | O=C(NCCCN1CCOC1=O)c1cnc(NCc2cc(Br)ccc2Br)nc1NC1CCCC1 | 0 | 0
3 | CS(=O)(=O)N1CCCC(NC(=O)[C@H](CCC2CCCCC2)NC(=O)c2ccc(CNC(=O)c3cnc4ccccn34)cc2)C1 (stereo partly drawn) | 0.345 | 0.0818
4 | CN(c1ncccc1CNc1ccnc(-c2nc3c(F)c(Cl)ccc3[nH]2)n1)S(C)(=O)=O | -0.76 | -0.07
